Out of some 5,500 compounds screened, about 2,000 (36%) were called active. About 18% were inconclusive and are not listed. Cut-off read from the data, not from the text of the source: active = normalized growth mostly below about 0.91 (no sharp cut-off); inconclusive = no clear call, values can overlap the other calls; inactive = mostly above about 0.92. The list shows a part of the results.
Test: chemical genetic growth profiling, strain panel (AID 1159580);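 note: tested at 20 µM; growth read once vehicle control cultures reached saturation at 30 °C; 1 = growth at the plate median or of vehicle wells; lower values mean less growth of the strain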
Details: S. cerevisiae deletion strains, growth OD

Measured: normalized growth

C[C@]12C=CC(=O)C=C1CC[C@@H]1C2=CC[C@]2(C)[C@@H](C(=O)CN3CCN(c4cc(N5CCCC5)nc(N5CCCC5)n4)CC3)CC[C@@H]12
inactive: locus YAL013W, strain DEP1, hits give low values 0.97 | locus YAL040C, strain CLN3, hits give low values 0.998 | locus YCL061C, strain MRC1 (second series), hits give low values 0.976 | locus YDR363W, strain ESC2, hits give low values 0.964 | locus YER002W, strain NOP16, hits give low values 1.01 | locus YGR078C, strain PAC10, hits give low values 0.995 | locus YMR263W, strain SAP30, hits give low values 0.993 | locus YMR307W, strain GAS1, hits give low values 0.998 | locus YNL128W, strain TEP1, hits give low values 1.03 | locus YNL175C, strain NOP13, hits give low values 1.02 | locus YNL197C, strain WHI3, hits give low values 1.04 | locus YNL224C, strain SQS1, hits give low values 1.01 | locus YOR083W, strain WHI5 (second series), hits give low values 1.01
